About 140 (10%) of roughly 1,400 compounds were called active.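 Rule for the calls: active = Half-maximal inhibitory dose from the fit at or below ten times the top valid tested dose; inconclusive = Invalid fit, or flat curve showing 30 to 70% inhibition; inactive = the rest.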 Not all results are given here. Measured potencies and affinities stand elsewhere.

In this assay the target is Lysine-specific demethylase 4C (Homo sapiens) (UniProt Q9H3R0). The assay is described as follows: GASC-1 (JMJD2C) histone demethylase inhibitors, dose response, biochemical, DELFIA europium, cherry-picked samples (AID 488835).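 Note: signal is the H3K9me2 demethylation product detected by a dimethyl-specific antibody.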 The following applies: GST-JMJD2C(1-420), H3K9me3 demethylation; series mostly up to 6 µM.
Chain of Lysine-specific demethylase 4C (Homo sapiens) (Q9H3R0 1-420 limits assumed): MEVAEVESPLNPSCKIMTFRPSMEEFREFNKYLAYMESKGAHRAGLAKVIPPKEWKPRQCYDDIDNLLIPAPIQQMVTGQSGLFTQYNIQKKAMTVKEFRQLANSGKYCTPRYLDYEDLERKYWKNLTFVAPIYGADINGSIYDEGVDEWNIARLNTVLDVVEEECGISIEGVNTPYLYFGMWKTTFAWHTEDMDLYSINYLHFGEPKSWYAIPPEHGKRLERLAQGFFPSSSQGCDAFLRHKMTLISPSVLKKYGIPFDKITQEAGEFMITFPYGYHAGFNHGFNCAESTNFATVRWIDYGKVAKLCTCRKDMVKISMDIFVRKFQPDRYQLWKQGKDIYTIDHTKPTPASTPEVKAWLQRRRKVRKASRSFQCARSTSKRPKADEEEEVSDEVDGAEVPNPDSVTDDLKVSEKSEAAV
For `C[C@H](CO)N1C[C@H](C)[C@@H](CN(C)Cc2ccc(C(=O)O)cc2)Oc2c(NC(=O)c3ccncc3)cccc2C1=O`, the call was inactive.

For the molecule `O=C(O)Cn1cc(/C=C2/SC(=O)N(CC(=O)N3CCCCCC3)C2=O)c2ccccc21`, the molecule was classed as inactive. `O=C(O)CCC(=O)Nc1nc2nc(-c3ccccc3)cc(-c3ccccc3)n2n1`: the molecule was classed as inactive. To `CCN(C[C@H]1N[C@@](C)(C(=O)OC)[C@H]2C(=O)N(Cc3ccccc3)C(=O)[C@@H]12)C(=O)Nc1ccc(F)cc1` belongs “inactive”; to `Cc1cc(N2C(=O)C(=O)/C(=C(/O)c3ccc(F)cc3)C2c2cccc(Br)c2)no1` (stereo unspecified), “inactive”; to `COc1cccc(/C=C/C(=O)NCCc2ccc(OC)c(OC)c2)c1`, “inactive”.

Regarding `CCc1ccc(-c2cc(C)no2)cc1S(=O)(=O)NCCc1ccc(OC)c(OC)c1`, the outcome was inactive. As to `Cc1ccccc1NS(=O)(=O)c1ccc(C(=O)NCC(c2ccco2)N(C)C)cc1` (stereo unspecified), the molecule was classed as inactive.

On to `COc1ccccc1/C=C/C(=O)Nc1ccc(N2CCOCC2)cc1`, for which the molecule was called inactive. Take `Cc1cc(C)c2cc(C#N)c(SCC(=O)Nc3ccc4c(c3)OCO4)nc2c1`: the result was inactive. To `O=C(/C=C\Nc1ccc(Cl)cn1)c1ccc(Br)cc1` belongs “inactive”; to `CCCNC1=C(N(C(C)=O)c2cccc(F)c2)C(=O)c2ccccc2C1=O`, “inactive”; to `C#CCOCCOCCOCCNc1nc(N2CCN(C(=O)[C@H](CCCN=C(N)N)n3cc(C(N)[C@H](C)CC)nn3)CC2)nc(N2CCN(C(=O)[C@H](CC(N)=O)n3cc(C(N)[C@@H](C)CC)nn3)CC2)n1` (stereo partly specified), “inactive”. To `C#CCOCCOCCOCCNc1nc(N2CCOCC2)nc(N2CCN(C(=O)[C@H](CCCN=C(N)N)n3cc(C(N)[C@@H](C)CC)nn3)CC2)n1` (stereo partly specified) belongs “inactive”; to `C#CCOCCOCCOCCNc1nc(N2CCN(C(=O)[C@H](CCC(=O)O)n3cc(CN)nn3)CC2)nc(N2CCN(C(=O)[C@H](CCCN=C(N)N)n3cc(C(N)[C@@H](C)CC)nn3)CC2)n1` (stereo partly specified), “inactive”; to `C#CCOCCOCCOCCNc1nc(N2CCN(C(=O)[C@H](CCCN=C(N)N)n3cc(C(N)[C@@H](C)CC)nn3)CC2)nc(N2CCN(C(=O)[C@H](CCC(=O)O)n3cc([C@@H](N)[C@H](C)CC)nn3)CC2)n1` (stereo partly specified), “inactive”. With `Oc1cc2ccccc2cc1-c1nnc2n1-c1ccccc1SC2`, the call was inactive. To `CC(=O)Nc1sc2c(c1CN1CCN(C)CC1)CCCC2` belongs “inactive”; to `COc1ccc(S(=O)(=O)N2CC(O)CC2C(=O)OCc2nc3sc(C)c(C)c3c(=O)[nH]2)cc1` (stereo unspecified), “inactive”. With `CC1CCN(C(=O)CSc2nnc(CNC(=O)c3c(F)cccc3F)o2)CC1` the entry was “inactive”; with `CNC(=O)c1sccc1-n1cccc1`, “inactive”; with `CCOC(=O)C1(C)NC(c2cccs2)C2C(=O)N(c3ccc(OC)cc3)C(=O)C21` (stereo unspecified), “inactive”. To `Cc1ccccc1CNc1nnnn1C` belongs “inactive”. For `Oc1ccc(Br)cc1/C=N/Nc1nc(N2CCCCC2)nc(N2CCOCC2)n1`, the outcome was inactive. With `O=C(N/N=C/c1ccc(O)cc1)c1cncc(Br)c1` the entry was “inactive”. Take `CN1CCC[C@H]1CCNC(=O)c1c(-c2ccsc2)sc2ccccc12`: the call was inactive. With `Cn1c(=O)c2[nH]c(N3CCN(c4cccc(O)c4)CC3)nc2n(C)c1=O` the entry was “inactive”; with `CC(OC(=O)CN1C(=O)COc2ccccc21)C(=O)NCc1ccc(F)cc1` (stereo unspecified), “inactive”; with `Cc1ccc(C(C)C)c(Oc2nnnn2-c2ccccc2)c1`, “inactive”. With `O=C(c1cc2c(s1)CCC2)N1C(=O)c2ccccc2S1(=O)=O` the entry was “inactive”.

Consider `O=C(Cn1cncn1)NCc1cc(F)ccc1F`, for which the result was inactive.

Take `C[C@H]1CN([C@@H](C)CO)C(=O)c2cccc(NC(=O)C3CC3)c2O[C@H]1CN(C)Cc1ccncc1`: the result was inactive. Consider `C[C@H](CO)N1C[C@H](C)[C@@H](CN(C)CC2CCCCC2)Oc2c(NC(=O)C3CC3)cccc2C1=O`, for which the molecule was classed as inactive. With `C[C@H](CO)N1C[C@H](C)[C@@H](CN(C)S(=O)(=O)c2cccs2)Oc2c(NC(=O)CCC(F)(F)F)cccc2C1=O` the entry was “inactive”; with `Cc1ccc(NC(=O)COC(=O)CCc2c[nH]c(=O)[nH]2)cc1`, “inactive”. As to `COc1cc([N+](=O)[O-])ccc1NC(=O)CSc1nccn1C`, the molecule was called inactive. For `COc1ccc(OC)c(/C=C2\SC(=S)N(Cc3cccnc3)C2=O)c1`, the molecule was classed as inactive. To `O=C(N1CCN(c2ccccc2)CC1)C12CC3CC(CC(C3)C1)C2` belongs “inactive”. With `CSc1nsc(SCC(=O)Nc2c(C)n(C)n(-c3ccccc3)c2=O)n1` the entry was “inactive”; with `O=C(NNC(=O)c1ccc(SCC2CCCO2)c([N+](=O)[O-])c1)c1ccc(Cl)c([N+](=O)[O-])c1` (stereo unspecified), “inactive”; with `CCCCC(=O)NC(NC(=S)N1CCOCC1)C(Cl)(Cl)Cl` (stereo unspecified), “inactive”.

In the case of `CC(C)(C)n1nc2c(c1NC(=O)c1ccc(Br)o1)CS(=O)C2` (stereo unspecified), the molecule was classed as inactive.

For the molecule `O=C(Nc1ccc(-c2nc3ncccc3o2)cc1)c1ccc(Br)o1`, the result was inactive. With `COc1ccc(S(=O)(=O)Nc2ccc3c(c2)C(=O)N([C@H](C)CO)C[C@H](C)[C@@H](CN(C)S(=O)(=O)c2c(C)noc2C)O3)cc1` the entry was “inactive”; with `COC(=O)CN1C(=O)[C@H]2[C@@H](/C=C/c3ccccc3)N3C(=O)CN(Cc4ccccn4)C(=O)[C@@]3(Cc3ccccc3)[C@H]2C1=O`, “inactive”; with `COC(=O)c1ccc(/C=C/c2c(-c3ccc(OC)cc3)sc3ccccc23)cc1`, “inactive”. With `COc1ccc2c(C(=O)CN3CCN(c4ccccc4)CC3)c[nH]c2c1` the entry was “inactive”; with `Cc1noc(C)c1C(=O)Nc1ccc2ccccc2c1`, “inactive”. `Cc1noc(C)c1NC(=O)N(C)C[C@H]1Oc2ccc(NC(=O)CCC(F)(F)F)cc2C(=O)N([C@H](C)CO)C[C@@H]1C`: the result was inactive. Consider `Fc1ccccc1OCCCCn1cncn1`, for which the call was inactive. To `CC(C)=CCN1CCN(Cc2cn[nH]c2C2CCCCC2)CC1CCO` (stereo unspecified) belongs “inactive”; to `O=C(C[C@H]1C/C=C/CC[C@@H](Cc2ccc(F)cc2)C(=O)O[C@@H](c2ccccc2)CNC1=O)NCCO`, “inactive”. With `CCOC(=O)C1CCN(S(=O)(=O)c2cc3c4c(c2)C(C)C(=O)N4CCC3)CC1` (stereo unspecified) the entry was “inactive”; with `COc1ccc(NC(=O)NCCCCc2ccccc2)c(OC)c1`, “inactive”. As to `CCn1nc(C(=O)NNC(=O)COc2ccc(OC)cc2)c2ccccc2c1=O`, the result was inactive. With `O=c1nc(SCc2cccc(C(F)(F)F)c2)nc2ccccn12` the entry was “inactive”; with `Cc1cccc(NC(=S)N(CCN2CCOCC2)Cc2cc3cc4c(cc3[nH]c2=O)OCO4)c1`, “inactive”; with `CCCCn1c(=O)[nH]c(=O)c2c1nc(-c1cc(Cl)c(OC)c(OC)c1)n2C`, “inactive”.

Turning to `CNc1nc2c(c(=O)[nH]c(=O)n2C)n1CCCc1ccccc1`, the outcome was inactive. Regarding `CCOC(=O)Cn1nc(C)c2c1CCCC2=O`, the molecule was called inactive. To `CCC(NS(=O)(=O)c1cccs1)c1ccc(C)cc1` (stereo unspecified) belongs “inactive”. To `O=S1(=O)CCC(N=Nc2c(O)n(Cc3ccccc3)c3ccccc23)C1` (stereo unspecified) belongs “inactive”; to `Cc1ccccc1Cn1c2ccccc2c2cn[nH]c(=O)c21`, “inactive”. With `C[C@H](N)c1nnc(SCC(=O)N(C)C)o1` the entry was “inactive”; with `COc1ccc(CCNC(=O)CSCc2n[nH]c(=O)[nH]2)cc1OC`, “inactive”. For the molecule `CCOc1ccccc1Nc1ncnc2ccccc12`, the result was inactive. Take `CCOC(=O)c1csc(N/N=C2\CCc3ccccc32)n1`: the outcome was inactive.

For `COc1ccc(/C=N/N=C2\CC3CCC2(C)C3(C)C)cc1O` (stereo unspecified), the outcome was inactive.

As to `Cc1cc(C)c(NC(=O)CS(=O)CC(=O)Nc2ccc(F)cc2F)c(C)c1` (stereo unspecified), the molecule was classed as inactive.

For `Cc1cccc2c1-c1sc(C(=O)Nc3cccc([N+](=O)[O-])c3C)cc1CO2`, the molecule was classed as inactive. With `Fc1cccc(F)c1/C=N/N1CCOCC1` the entry was “inactive”; with `COc1cccc(CSc2nnc(C(F)(F)F)n2Cc2ccc(F)cc2)c1`, “inactive”. With `O=C1CCCC2=C1C(c1ccc(OS(=O)(=O)c3ccc(Cl)cc3)cc1)C1=C(CCCC1=O)O2` the entry was “inactive”. With `O=C1c2ccc([N+](=O)[O-])cc2C(=O)N1Cc1cccnc1` the entry was “inactive”. With `COc1ccc(CCNC(=O)c2ccc(N3CCCCS3(=O)=O)cc2)cc1OC`, the result was inactive. On to `O=C(NCCCN1CCCC1=O)c1cc(-c2cccnc2)nc2ccc(Cl)cc12`, for which the result was inactive.

With `CCCC(=O)NC(c1cccs1)c1cc(Cl)c2cccnc2c1O` (stereo unspecified), the call was inactive. To `COc1ccc(CN2CCNC(=O)C2CC(=O)NCc2csc(C(C)C)n2)c(OC)c1` (stereo unspecified) belongs “inactive”. With `Cc1ccc(C2=[N+]([O-])C(C)(C)CC2)cc1` the entry was “inactive”; with `O=C(/C=C/c1cccs1)NC1CCS(=O)(=O)C1` (stereo unspecified), “inactive”; with `CCOC(=O)c1c(NC(=O)C2CCCO2)sc2c1CCC2` (stereo unspecified), “inactive”. With `CC(C)(C)NC(=O)C1CCN(C(=O)c2ccc(Br)cc2)CC1`, the result was inactive. Regarding `CC1=C(C#N)C(Nc2ccc(C)cn2)(C(F)(F)F)C(=O)N1` (stereo unspecified), the molecule was called inactive. To `Cc1ccccc1C(=O)Nc1ccccc1C(=O)NC1CC1` belongs “inactive”; to `Cc1csc(SCC(=O)Nc2ccccc2C)n1`, “inactive”; to `N/C(=N\NC(=O)c1ccc(Cl)cc1)c1cnccn1`, “inactive”.

As for `CCCc1c(NC(=O)Nc2ccc(F)cc2)cnn1-c1ccccc1`, the molecule was classed as inactive. With `CC1CCN(c2ccc3c(c2)S(=O)(=O)c2cccc(C(=O)NC4CC4)c2C3=O)CC1` the entry was “inactive”.

With `CCOC(=O)CCC(=O)NCc1ccc2c(c1)cc(C)n2C`, the outcome was inactive.

For the molecule `CCN(c1ccc(NC(=O)CCNC(=O)c2ccco2)cc1)C(C)C`, the outcome was inactive. To `Cc1c(C2Nc3ccccc3NC3=C2C(=O)CC(C)(C)C3)cnn1C` (stereo unspecified) belongs “inactive”.

`CCOc1cccc(SCc2noc(C(=O)NC(C)C)c2C(=O)O)c1`: the molecule was called inactive.

Turning to `Cc1sc2ncnc(NCCCO)c2c1C`, the molecule was called inactive. To `Cc1sc2c(c1C)C(=O)/C(=C\Nc1ccccn1)S(=O)(=O)N2C` belongs “inactive”; to `CCN(C[C@H]1N[C@@](Cc2ccccc2)(C(=O)OC)[C@H]2C(=O)N(Cc3ccccc3)C(=O)[C@@H]12)S(=O)(=O)c1ccccc1`, “inactive”. With `CCN(C[C@H]1N[C@@](CC)(C(=O)OC)[C@H]2C(=O)N(C)C(=O)[C@@H]12)S(=O)(=O)c1ccc(C(F)(F)F)cc1` the entry was “inactive”.
